# Unmarked numbers belong to inactive results. Inconclusive results are not listed. Activity calls are given as the source filed them. The call rests on the fitted dose curve; in most records, active means well fitted curve in the direction sought with a large enough effect; inconclusive means small, poorly fitted or top-dose-only effect, or another doubt; inactive means no such curve, though single readings can be large; an effect the other way counts as inactive or inconclusive.
# Experiment: qHTS assay for cell viability of the p53RE-bla HCT-116 cell line (AID 743292); further: on the % scale 0 is the no-effect control and ±100 the full control effect; nearly all actives have a fitted effect of over 55% in size
# Conditions: p53RE-bla HCT-116 viability, ATP luminescence, 16 h; series mostly up to 95 µM; activity change, negative = cytotoxicity: at the top concentration
# Procedure, shortened: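 CellSensor p53RE-bla HCT-116 cells, 4,000/well, preincubated 5 h at 37 C, then exposed to compounds in DMSO for 16 h at 37 C. Viability read as CellTiter-Glo luminescence (intracellular ATP) after 30 min at room temperature.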
Structure (SMILES),"activity change, negative = cytotoxicity [%]",outcome
C=C(CC)C(=O)c1ccc(OCC(=O)O)c(Cl)c1Cl,9.05,–
CC/C(=C(/CC)c1ccc(O)cc1)c1ccc(O)cc1,-21,–
C[C@H]1C[C@H]2[C@@H]3CCC4=CC(=O)C=C[C@]4(C)[C@@]3(Cl)[C@@H](O)C[C@]2(C)[C@@]1(O)C(=O)CO,-7.03,–
COc1cccc2c1C(=O)c1c(O)c3c(c(O)c1C2=O)C[C@@](O)(C(C)=O)C[C@@H]3O[C@H]1C[C@H](N)[C@H](O)[C@H](C)O1,14.1,–
O=c1ccc2ccccc2o1,–,inactive
CC(O)(P(=O)(O)O)P(=O)(O)O,7.51,–
C=CCc1ccc(O)c(OC)c1,–,inactive
CC(O)C(=O)O (stereo not given),1.39,–
CCCCCCc1ccc(O)cc1O,–,inactive
CN(C)/N=N/c1nc[nH]c1C(N)=O,-1.71,–
Cc1cc(=O)n(-c2ccccc2)n1C,-2.65,–
Oc1c(Cl)cc(Cl)cc1Sc1cc(Cl)cc(Cl)c1O,–,inactive
Nc1ccc(C(=O)O)cc1,-1.07,–

# Experiment: qHTS assay for measurement of the activity of small molecule inhibitors on Zika virus induced Caspase-3 activity in human iPSC derived neural progenitor cells (hNPCs) (AID 1224857); further: % of control where 0% means no effect; nearly all actives have a fitted effect of over 65% in size
# Conditions: hNPCs ZIKV-induced caspase-3/7, Caspase-Glo luminescence, 6 h; series mostly up to 45.7 µM; activity change, negative = inhibition: at the top concentration
# Procedure, shortened: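 Values are percent inhibition of virus-induced caspase-3/7 signal, scaled between uninfected cells and ZIKV-infected cells. Infection used 2 FFU/cell for 6 h after 1 h compound exposure.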
row,Structure (SMILES),"activity change, negative = inhibition"
1,CCCSS/C(CCO)=C(\C)N(C=O)Cc1cnc(C)nc1N,-0.177%
2,CN(C)CCOc1ccccc1Cc1ccccc1,-1.49%
3,C=C(CC)C(=O)c1ccc(OCC(=O)O)c(Cl)c1Cl,-1.25%
4,Cc1ccnc(NS(=O)(=O)c2ccc(N)cc2)n1,8.75%
5,CC(C)=CCC1C(=O)N(c2ccccc2)N(c2ccccc2)C1=O,24.4%
6,CCN1CCN(c2cc3c(cc2F)c(=O)c(C(=O)O)cn3C2CC2)CC1,-10.2%
7,CC/C(=C(/CC)c1ccc(O)cc1)c1ccc(O)cc1,10.8%
8,C[C@H]1C[C@H]2[C@@H]3CCC4=CC(=O)C=C[C@]4(C)[C@@]3(Cl)[C@@H](O)C[C@]2(C)[C@@]1(O)C(=O)CO,40.8%
9,COc1cccc2c1C(=O)c1c(O)c3c(c(O)c1C2=O)C[C@@](O)(C(C)=O)C[C@@H]3O[C@H]1C[C@H](N)[C@H](O)[C@H](C)O1,59.3%
10,O=c1ccc2ccccc2o1,-14%
11,CC(O)(P(=O)(O)O)P(=O)(O)O,8.7%
12,C=CCc1ccc(O)c(OC)c1,7.84%
13,CC(O)C(=O)O (stereo not given),-1.79%
14,NC(CO)(CO)CO,3.28%
15,CCCCN1CCCC1C(=O)Nc1c(C)cc(C)cc1C (stereo not given),12.1%
16,Oc1ccc(Cl)c2cccnc12,5.77%
17,CCN(CCCc1ccccc1)CCCc1ccccc1,31.4%
18,CCCCCCc1ccc(O)cc1O,2%

row,Structure (SMILES),"activity change, negative = inhibition"
1,COc1cc(-c2ccc(=O)[nH]n2)ccc1OC(F)F,-16.2%
2,CC(C)(C)CC(C)(C)c1ccc(OCCOCC[N+](C)(C)Cc2ccccc2)cc1,-9.55%
3,CCCCCCCCCCCCCCCCCC(=O)OCC(O)CO (stereo not given),-24.5%
4,Cc1nc2n(c(=O)c1CCN1CCC(c3noc4cc(F)ccc34)CC1)CCC[C@H]2O,-0.0339% [at 20.5 µM]
5,CC[N+](CC)(CCNC(=O)C(=O)NCC[N+](CC)(CC)Cc1ccccc1Cl)Cc1ccccc1Cl,-5.5%
6,CN(C)/N=N/c1nc[nH]c1C(N)=O,-5.49%
7,O=C(N/N=C/c1ccccc1O)c1ccncc1,7.99%
8,Cc1cc(=O)n(-c2ccccc2)n1C,-0.629%
9,CC1=C(C(=O)O)N2C(=O)[C@@H](NC(=O)[C@H](N)c3ccc(O)cc3)[C@H]2SC1,1.64%
10,CC(=O)OCC(=O)[C@@]12N=C(C)O[C@@H]1C[C@H]1[C@@H]3CCC4=CC(=O)C=C[C@]4(C)[C@H]3[C@@H](O)C[C@@]12C,-8.21%
11,C[C@]12CC[C@@H]3c4ccc(O)cc4CC[C@H]3[C@@H]1C[C@@H](O)[C@@H]2O,3.98%
12,C[n+]1c2cc(N)ccc2cc2ccc(N)cc21 (tested in a mixture with another compound),-4.04%
13,Cc1c(F)c(N2CCNC(C)C2)cc2c1c(=O)c(C(=O)O)cn2C1CC1 (stereo not given),4.49%
14,CCOc1ccc(NC(=O)CC(C)O)cc1 (stereo not given),-0.012%
15,C#C[C@]1(O)CC[C@H]2[C@@H]3CCC4=CC(=O)CC[C@@H]4[C@H]3CC[C@@]21C,27.3%
16,Oc1c(Cl)cc(Cl)cc1Sc1cc(Cl)cc(Cl)c1O,10.3%
17,Nc1ccc(C(=O)O)cc1,23.7%
18,c1ccc(OCc2ccc(CCCN3CCOCC3)cc2)cc1,20.6%

# Experiment: qHTS assay for measurement of the activity of small molecule inhibitors on Zika virus induced Caspase-3 activity in human astrocytoma cells (AID 1224859);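 further: plate controls were ZIKV-infected untreated cells for no effect and uninfected cells for full effect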
# Conditions: SNB-19 ZIKV-induced caspase-3/7, luminescence, 6 h; series mostly up to 45.7 µM; activity change, negative = inhibition: at the top concentration
# Procedure, shortened: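 Compound added 1 h pre-infection; ZIKV 2 FFU/cell on SNB-19 cells, 6 h, 37 C/5% CO2. Caspase-Glo 3/7 luminescence; values as % inhibition of ZIKV-induced caspase activity.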
row,Structure (SMILES),"activity change, negative = inhibition"
1,CCCSS/C(CCO)=C(\C)N(C=O)Cc1cnc(C)nc1N,58.8%
2,CN(C)CCOc1ccccc1Cc1ccccc1,-1.08%
3,C=C(CC)C(=O)c1ccc(OCC(=O)O)c(Cl)c1Cl,3.03%
4,Cc1ccnc(NS(=O)(=O)c2ccc(N)cc2)n1,-14.3%
5,CC(C)=CCC1C(=O)N(c2ccccc2)N(c2ccccc2)C1=O,24.4%
6,CCN1CCN(c2cc3c(cc2F)c(=O)c(C(=O)O)cn3C2CC2)CC1,-15.8%
7,CC/C(=C(/CC)c1ccc(O)cc1)c1ccc(O)cc1,-5.47%
8,C[C@H]1C[C@H]2[C@@H]3CCC4=CC(=O)C=C[C@]4(C)[C@@]3(Cl)[C@@H](O)C[C@]2(C)[C@@]1(O)C(=O)CO,12.4%
9,COc1cccc2c1C(=O)c1c(O)c3c(c(O)c1C2=O)C[C@@](O)(C(C)=O)C[C@@H]3O[C@H]1C[C@H](N)[C@H](O)[C@H](C)O1,-3.99%
10,O=c1ccc2ccccc2o1,6.23%
11,CC(O)(P(=O)(O)O)P(=O)(O)O,2.43%
12,C=CCc1ccc(O)c(OC)c1,11.3%
13,CC(O)C(=O)O (stereo not given),1.41%
14,NC(CO)(CO)CO,-2.22%
15,CCCCN1CCCC1C(=O)Nc1c(C)cc(C)cc1C (stereo not given),7.3%
16,Oc1ccc(Cl)c2cccnc12,-3.99%
17,CCN(CCCc1ccccc1)CCCc1ccccc1,-8.51%
18,CCCCCCc1ccc(O)cc1O,22.6%

row,Structure (SMILES),"activity change, negative = inhibition"
1,COc1cc(-c2ccc(=O)[nH]n2)ccc1OC(F)F,-3.09%
2,CC(C)(C)CC(C)(C)c1ccc(OCCOCC[N+](C)(C)Cc2ccccc2)cc1,24.3%
3,CCCCCCCCCCCCCCCCCC(=O)OCC(O)CO (stereo not given),-4.59%
4,Cc1nc2n(c(=O)c1CCN1CCC(c3noc4cc(F)ccc34)CC1)CCC[C@H]2O,-7.14% [at 20.5 µM]
5,CC[N+](CC)(CCNC(=O)C(=O)NCC[N+](CC)(CC)Cc1ccccc1Cl)Cc1ccccc1Cl,-0.369%
6,CN(C)/N=N/c1nc[nH]c1C(N)=O,2.05%
7,O=C(N/N=C/c1ccccc1O)c1ccncc1,-2.05%
8,Cc1cc(=O)n(-c2ccccc2)n1C,-2.7%
9,CC1=C(C(=O)O)N2C(=O)[C@@H](NC(=O)[C@H](N)c3ccc(O)cc3)[C@H]2SC1,-10.3%
10,CC(=O)OCC(=O)[C@@]12N=C(C)O[C@@H]1C[C@H]1[C@@H]3CCC4=CC(=O)C=C[C@]4(C)[C@H]3[C@@H](O)C[C@@]12C,-5.36%
11,C[C@]12CC[C@@H]3c4ccc(O)cc4CC[C@H]3[C@@H]1C[C@@H](O)[C@@H]2O,-0.438%
12,C[n+]1c2cc(N)ccc2cc2ccc(N)cc21 (tested in a mixture with another compound),12.5%
13,Cc1c(F)c(N2CCNC(C)C2)cc2c1c(=O)c(C(=O)O)cn2C1CC1 (stereo not given),-18.4%
14,CCOc1ccc(NC(=O)CC(C)O)cc1 (stereo not given),4.33%
15,C#C[C@]1(O)CC[C@H]2[C@@H]3CCC4=CC(=O)CC[C@@H]4[C@H]3CC[C@@]21C,3.43%
16,Oc1c(Cl)cc(Cl)cc1Sc1cc(Cl)cc(Cl)c1O,4.25%
17,Nc1ccc(C(=O)O)cc1,3.46%
18,c1ccc(OCc2ccc(CCCN3CCOCC3)cc2)cc1,-10.6%
